Experimental data as given in PubChem BioAssay (NCI).
This is part of a sample that, as a whole, favours compounds with a hit. Of some 83,000 tested, about 20% had one in any assay.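 A percent growth of 40 corresponds to 60% growth inhibition; 0 means no net growth; -100 means all cells died. Active threshold: below 10.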 Activity calls are given as the source filed them.

Key:
Experiment in all cases: NCI-60 one-dose screen, 48 h (100 = growth as untreated, 0 = no growth, -100 = all killed)
T-47D breast = conditions: 10 µM
BT-549 breast = conditions: 10 µM
MDA-MB-435 melanoma = conditions: 10 µM
SW-620 colon = conditions: 10 µM
MCF7 breast = conditions: 10 µM unless noted
HCT-116 colon = conditions: 10 µM
HCC-2998 colon = conditions: 10 µM
KM12 colon = conditions: 10 µM

Measured: growth

O=[N+]([O-])c1cccc2nsnc12
inactive: T-47D breast 103% | BT-549 breast 106% | MDA-MB-435 melanoma 111% | SW-620 colon 104% | MCF7 breast 93.5% | HCT-116 colon 99.1% | HCC-2998 colon 111% | KM12 colon 104%

N#CC(=Nc1cccc(F)c1)C1=C(O)c2ccccc2C1=O
inactive: T-47D breast 83.2% | BT-549 breast 89.2% | MDA-MB-435 melanoma 99.4% | SW-620 colon 95.4% | MCF7 breast 83.2% | HCT-116 colon 97% | HCC-2998 colon 101% | KM12 colon 102%

OCc1ccc(-c2ccc(-c3ccc(CO)s3)o2)s1
active: T-47D breast -15.5% | MCF7 breast 9.78% | HCT-116 colon 5.2% | HCC-2998 colon -14.5%
inactive: BT-549 breast 58.4% | MDA-MB-435 melanoma 38% | SW-620 colon 10.9% | KM12 colon 81.5%

O=C(Nc1ccccc1)OCCc1ccccc1
inactive: T-47D breast 104% | BT-549 breast 98.1% | MDA-MB-435 melanoma 99% | SW-620 colon 106% | MCF7 breast 93.7% | HCT-116 colon 109% | HCC-2998 colon 99.7% | KM12 colon 111%

Cc1cc(C)c(CC(=O)O)c(C)c1
inactive: T-47D breast 106% | BT-549 breast 104% | MDA-MB-435 melanoma 104% | SW-620 colon 102% | MCF7 breast 95.9% | HCT-116 colon 105% | HCC-2998 colon 111% | KM12 colon 103%

CN(C)CCN(Cc1ccccc1)c1ccccc1
inactive: T-47D breast 95% | BT-549 breast 119% | MDA-MB-435 melanoma 95% | SW-620 colon 102% | MCF7 breast 112% | HCT-116 colon 113% | HCC-2998 colon 105% | KM12 colon 113%

COc1cc2c3c(n(C)c(=O)c2cc1OC)-c1cc2c(cc1C3=O)OCO2
inactive: T-47D breast 28.2% | BT-549 breast 68.6% | MDA-MB-435 melanoma 72.3% | SW-620 colon 58.8% | MCF7 breast 26.8% | HCT-116 colon 51.5% | HCC-2998 colon 64.5% | KM12 colon 83.9%

CCOC(=O)c1ccc(Nc2sc(C(=O)c3cccc([N+](=O)[O-])c3)c(N)c2C#N)cc1
inactive: T-47D breast 48% | BT-549 breast 52.9% | HCC-2998 colon 45.8% | KM12 colon 17.5%
active: MDA-MB-435 melanoma -2.02% | SW-620 colon 5.69% | MCF7 breast 7.42% | HCT-116 colon 0.851%

CCOC(=O)C(C#N)Cc1ccccc1 (stereo not drawn)
inactive: T-47D breast 107% | BT-549 breast 117% | MDA-MB-435 melanoma 109% | SW-620 colon 117% | MCF7 breast 103% | HCT-116 colon 112% | HCC-2998 colon 118% | KM12 colon 133%

C/C=C/CC(C)C(O)C1C(=O)NC(CC)C(=O)N(C)CC(=O)N(C)C(CC(C)C)C(=O)NC(C(C)C)C(=O)N(C)C(CC(C)C)C(=O)NC(C)C(=O)NC(C)C(=O)N(C)C(CC(C)C)C(=O)N(C)C(CC(C)C)C(=O)N(C)C(C(C)C)C(=O)N1C (stereo not drawn)
inactive: T-47D breast 23.2% | SW-620 colon 31.3% | MCF7 breast 18.7% | KM12 colon 17.7%
active: BT-549 breast -14.4% | MDA-MB-435 melanoma -6.76% | HCT-116 colon 8.61% | HCC-2998 colon 1.86%

CCCCNC1(C#N)CCN(Cc2ccccc2)CC1
inactive: T-47D breast 17.8% | BT-549 breast 107% | MDA-MB-435 melanoma 97.5% | SW-620 colon 102% | MCF7 breast 102% | HCT-116 colon 98% | HCC-2998 colon 86.9% | KM12 colon 144%

C=C[Si](OC(C)=O)(OC(C)=O)OC(C)=O
inactive: T-47D breast 93.6% | BT-549 breast 95.9% | MDA-MB-435 melanoma 99.6% | SW-620 colon 101% | MCF7 breast 92.9% | HCT-116 colon 100% | HCC-2998 colon 103% | KM12 colon 104%

O=c1cc(-c2ccccc2)[nH]c2c1CCCC2
active: MDA-MB-435 melanoma -12.9%
inactive: T-47D breast 22.8% | BT-549 breast 53.7% | SW-620 colon 24.2% | MCF7 breast 17.2% | HCT-116 colon 27.9% | HCC-2998 colon 40% | KM12 colon 26.3%

NC(C(=O)O)C(O)c1ccco1 (stereo not drawn)
inactive: T-47D breast 98% | BT-549 breast 109% | MDA-MB-435 melanoma 107% | SW-620 colon 102% | MCF7 breast 95.2% | HCT-116 colon 111% | HCC-2998 colon 107% | KM12 colon 107%

N#CC1(Nc2ccc3c4c(cccc24)CC3)CCCCC1
inactive: T-47D breast 54.9% | BT-549 breast 96.3% | MDA-MB-435 melanoma 99% | SW-620 colon 110% | MCF7 breast 15.4% | HCT-116 colon 108% | HCC-2998 colon 116% | KM12 colon 90.1%

Cc1cc(Cc2cc(C)c(N)cc2N)c(N)cc1N
inactive: T-47D breast 83.5% | BT-549 breast 98.3% | MDA-MB-435 melanoma 106% | SW-620 colon 90.8% | MCF7 breast 88.6% | HCT-116 colon 94.8% | HCC-2998 colon 108% | KM12 colon 99.5%

COc1ccc(C(=O)C(Br)C(Br)C(=O)O)cc1 (stereo not drawn)
inactive: T-47D breast 106% | BT-549 breast 99.5% | MDA-MB-435 melanoma 108% | SW-620 colon 113% | MCF7 breast 91.1% | HCT-116 colon 94.9% | HCC-2998 colon 113% | KM12 colon 111%

S=C1NCc2cncnc2N1
inactive: T-47D breast 105% | BT-549 breast 100% | MDA-MB-435 melanoma 101% | SW-620 colon 109% | MCF7 breast 93.4% | HCT-116 colon 99.1% | HCC-2998 colon 106% | KM12 colon 106%

C#CC(C)(O)c1ccc(Cl)cc1 (stereo not drawn)
inactive: T-47D breast 86.1% | BT-549 breast 105% | MDA-MB-435 melanoma 110% | SW-620 colon 109% | MCF7 breast 97% | HCT-116 colon 96.8% | HCC-2998 colon 97.8% | KM12 colon 105%

COc1ccc(-c2cc3c(nn2)-c2ccccc2C3=O)cc1
active: SW-620 colon 4.15%
inactive: T-47D breast 77.5% | BT-549 breast 89.7% | MDA-MB-435 melanoma 10.4% | MCF7 breast 16.2% | HCT-116 colon 32% | HCC-2998 colon 34.5% | KM12 colon 37.1%

COc1cc(/C=C(\C#N)C(=O)c2ccccc2)ccc1OCc1ccccc1
inactive: T-47D breast 105% | BT-549 breast 94.9% | MDA-MB-435 melanoma 101% | SW-620 colon 99.4% | MCF7 breast 96.6% | HCT-116 colon 104% | HCC-2998 colon 89.8% | KM12 colon 99.1%

CN(C)/N=C/c1ccccc1O
inactive: T-47D breast 98.6% | BT-549 breast 97.5% | MDA-MB-435 melanoma 107% | SW-620 colon 100% | MCF7 breast 106% | HCT-116 colon 94.6% | HCC-2998 colon 117% | KM12 colon 107%

CC1(C)N=C(N)N=C(N)N1c1ccc(Cl)cc1
inactive: T-47D breast 94.6% | BT-549 breast 76% | MDA-MB-435 melanoma 28.8% | SW-620 colon 34.3% | MCF7 breast 41.1% | HCT-116 colon 25.1% | HCC-2998 colon 36.8% | KM12 colon 50.1%

Brc1cnc2ccccc2c1
inactive: T-47D breast 108% | BT-549 breast 103% | MDA-MB-435 melanoma 105% | SW-620 colon 95.8% | MCF7 breast 101% | HCT-116 colon 106% | HCC-2998 colon 100% | KM12 colon 100%

Cc1cc(C(O)(c2ccc(Nc3ccccc3)cc2)c2ccc(Nc3ccc(S(=O)(=O)O)cc3)cc2)ccc1N (stereo not drawn)
active: T-47D breast -5.86% | MDA-MB-435 melanoma -67.4% | SW-620 colon -32.6% | MCF7 breast -3.23% | HCT-116 colon 6.56% | HCC-2998 colon -20.5% | KM12 colon 4.39%
inactive: BT-549 breast 22.6%

CC1(O)CCCCC1O (stereo not drawn)
inactive: T-47D breast 98.4% | BT-549 breast 94% | MDA-MB-435 melanoma 117% | SW-620 colon 104% | MCF7 breast 106% | HCT-116 colon 101% | HCC-2998 colon 104% | KM12 colon 115%

CCOC(=O)/C(C#N)=C/c1cccc(C)c1
inactive: T-47D breast 86.5% | BT-549 breast 64.1% | MDA-MB-435 melanoma 107% | SW-620 colon 103% | MCF7 breast 91.3% | HCT-116 colon 95.9% | HCC-2998 colon 102% | KM12 colon 103%

CCCNC(=O)c1ccc(S(N)(=O)=O)cc1
inactive: T-47D breast 96% | BT-549 breast 120% | MDA-MB-435 melanoma 117% | SW-620 colon 94.5% | MCF7 breast 95% | HCT-116 colon 96.4% | HCC-2998 colon 100% | KM12 colon 106%

O=C1C=C(O)C(=O)C=C1O
inactive: T-47D breast 93.9% | BT-549 breast 103% | MDA-MB-435 melanoma 109% | SW-620 colon 104% | MCF7 breast 96.5% | HCT-116 colon 105% | HCC-2998 colon 111% | KM12 colon 107%

CCCC(=O)Nc1ccc2c(c1)CN1C(=O)c3ccccc3C1=N2
inactive: T-47D breast 101% | BT-549 breast 107% | MDA-MB-435 melanoma 106% | SW-620 colon 105% | MCF7 breast 96% | HCT-116 colon 102% | HCC-2998 colon 85.4% | KM12 colon 97.5%

CC1(C)N=C(N)N=C(N)N1c1cccc(Br)c1
inactive: T-47D breast 80.9% | BT-549 breast 46.7% | MDA-MB-435 melanoma 26.3% | SW-620 colon 36.6% | MCF7 breast 23.6% | HCT-116 colon 22.9% | HCC-2998 colon 23.4% | KM12 colon 40.6%

CCOC(=O)CNN
inactive: T-47D breast 104% | BT-549 breast 108% | MDA-MB-435 melanoma 108% | SW-620 colon 99.2% | MCF7 breast 97.9% | HCT-116 colon 107% | HCC-2998 colon 106% | KM12 colon 101%

O=C(Nc1cc(-c2ccccc2)[nH]n1)c1ccc(Cl)cc1
inactive: T-47D breast 74.1% | BT-549 breast 83.5% | MDA-MB-435 melanoma 86.4% | SW-620 colon 86.1% | MCF7 breast 87.6% | HCT-116 colon 72.3% | HCC-2998 colon 100% | KM12 colon 48.6%

CC(=O)Nc1c(C)cc(C)cc1C
inactive: T-47D breast 98.2% | BT-549 breast 105% | MDA-MB-435 melanoma 102% | SW-620 colon 106% | MCF7 breast 96.5% | HCT-116 colon 102% | HCC-2998 colon 104% | KM12 colon 103%

NC(=O)NC(=O)c1ccc(Cl)cc1
inactive: T-47D breast 96.9% | BT-549 breast 99.4% | MDA-MB-435 melanoma 102% | SW-620 colon 102% | MCF7 breast 95.4% | HCT-116 colon 87.9% | HCC-2998 colon 111% | KM12 colon 110%

O=C(c1ccc(O)cc1)c1ccc(O)cc1
inactive: T-47D breast 113% | BT-549 breast 122% | MDA-MB-435 melanoma 105% | SW-620 colon 113% | MCF7 breast 113% | HCT-116 colon 95% | HCC-2998 colon 105% | KM12 colon 100%
